Test results reported in PubChem BioAssay AID1851 (National Center for Advancing Translational Sciences (NCATS), 2009).
Out of some 16,000 compounds screened, about 5,100 (32%) were called active. Inconclusive results (about 25%) are left out. The list shows a part of the results. A number with no mark means an inactive call. Calls follow the shape of the dose curve; as a rule, active = well fitted curve in the direction sought with a large enough effect; inconclusive = small, poorly fitted or top-dose-only effect, or effect the other way; inactive = no such curve, though single readings can be large or run the other way.

biological target: Cytochrome P450 3A4 (Homo sapiens) (UniProt P08684); experiment: Cytochrome panel assay with activity outcomes; settings: recombinant CYP, pro-luciferin dealkylation, luminescence, p450-cyp3a4; series mostly up to 57.1 µM; activity, negative = inhibition: at the top concentration
Sequence (P08684 whole entry, looked up): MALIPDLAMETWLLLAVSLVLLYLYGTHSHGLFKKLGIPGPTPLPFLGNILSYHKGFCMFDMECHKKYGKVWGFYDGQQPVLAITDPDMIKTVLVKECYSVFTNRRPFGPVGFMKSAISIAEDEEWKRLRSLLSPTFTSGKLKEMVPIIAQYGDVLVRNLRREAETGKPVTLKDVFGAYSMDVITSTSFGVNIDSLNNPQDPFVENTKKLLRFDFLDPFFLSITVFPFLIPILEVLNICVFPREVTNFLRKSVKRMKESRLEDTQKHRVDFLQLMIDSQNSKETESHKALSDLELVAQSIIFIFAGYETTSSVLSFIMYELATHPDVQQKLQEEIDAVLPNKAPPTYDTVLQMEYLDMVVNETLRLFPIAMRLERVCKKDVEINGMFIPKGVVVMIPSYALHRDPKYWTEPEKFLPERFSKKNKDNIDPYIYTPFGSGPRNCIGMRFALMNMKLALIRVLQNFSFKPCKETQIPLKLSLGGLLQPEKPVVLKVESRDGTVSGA
% is scaled to controls: 0 for no effect and ±100 for the full control effect.

| Compound | activity, negative = inhibition | AC50 |
| --- | --- | --- |
| COc1ccc(/C=C/C(=O)NCc2cn(C)nc2C)cc1COc1ccc(Br)cc1 | – | 3.16 µM (active) |
| C[C@@H](C(=O)O)c1ccc(C[C@@H]2CCCC2=O)cc1 | 7.6% | – |
| CCN(CC)CCNC(=O)C(C)c1nn(C)c(=O)c2ccccc12 (stereo unspecified) | -0.681% [at 2.29 µM] | – |
| Cn1c(-c2sc(=S)n(-c3ccccc3)c2N)nc2ccccc21 | – | 4.47 µM (active) |
| O=C(O)C/C(=C\c1ccccc1)C(=O)O | -16.3% [at 11.4 µM] | – |
| O=C(O)CC12C[C@H]3C[C@@H](CC(O)(C3)C1)C2 | -10.4% [at 11.4 µM] | – |
| Cc1c(NC(=O)CSc2nnnn2C)c(=O)n(-c2ccccc2)n1C | -2.31% [at 2.29 µM] | – |
| O=C(O)[C@@H](O)c1ccc(F)cc1 | -5.47% [at 11.4 µM] | – |
| Cc1ccc(Cn2cccc(NC(=O)NC3CCCCC3)c2=O)cc1 | – | 12.6 µM (active) |
| COc1ccc2[nH]cc(CCNc3ncncc3-c3ccccc3OC)c2c1 | – | 0.126 µM (active) |
| Nc1[nH]c(=O)nc2c1ncn2[C@H]1O[C@@H](CO)[C@@H](O)[C@@H]1O | -8.49% [at 11.4 µM] | – |
| C[C@@H]1O[C@H](O[C@@H]2[C@H](C)O[C@H](O[C@@H]3[C@H](C)O[C@H](O[C@H]4CC[C@]5(C)[C@@H](CC[C@@H]6[C@H]5C[C@@H](O)[C@]5(C)[C@@H](C7=CC(=O)OC7)CC[C@]65O)C4)C[C@@H]3O)C[C@@H]2O)C[C@H](O)[C@@H]1O | 0.67% [at 25.6 µM] | – |
| Cc1ccccc1-c1nc(N2CCNCC2)c2ccccc2n1 | – | 25.1 µM (active) |
| CCOC(=O)N1CCN(C(=O)C(CC)n2nc(C)c3sc4ccccc4c3c2=O)CC1 (stereo unspecified) | – | 7.08 µM (active) |
| COc1ccccc1-c1ccc2ncnc(Nc3ccccc3)c2c1 | – | 12.6 µM (active) |
| CC1(C)Oc2ccc(NC(=O)c3ccco3)cc2O1 | -1.62% | – |
| COC(=O)c1c(NC(C)=O)sc(Cc2ccccc2)c1C | – | 14.1 µM (active) |
| OCCN(CCO)c1ncnc2nc[nH]c12 | -5.25% [at 11.4 µM] | – |
| CC(SCc1cn2cc(Cl)ccc2n1)C(=O)O (stereo unspecified) | -11.1% | – |
| COc1ccccc1CNc1nc(-c2cccc(C#N)c2)nc2ccccc12 | – | 10 µM (active) |
| CCOc1ccc(N(CC(=O)NCc2ccc(OC)cc2)S(=O)(=O)c2c(C)noc2C)cc1 | – | 0.631 µM (active) |
| O=C(N1CCOCC1)N1CCN(c2ccccc2)CC1 | -14.3% [at 11.4 µM] | – |
| COc1ccc(C(=O)N2CC3(CC(c4cccc([N+](=O)[O-])c4)=NO3)C[C@H]2C(=O)NCC(N)=O)cc1 (stereo partly specified) | 15.2% [at 2.29 µM] | – |

| Compound | activity, negative = inhibition | AC50 |
| --- | --- | --- |
| CCOc1ccc(NC(=O)N2CCC(C(N)=O)(N3CCCCC3)CC2)cc1 | -3.16% | – |
| C[C@@H](C(=O)NCc1ccccn1)[C@H]1C[C@]1(C)[C@H](NC(=O)OCc1ccccc1)c1ccccc1 | – | 5.01 µM (active) |
| O=C(C1CCN(S(=O)(=O)c2cccc3nsnc23)CC1)N1CCn2c1nc1ccccc12 | – | 14.1 µM (active) |
| Cn1cccc1C(=O)N1CCC[C@@]2(CCN(c3ccccc3)C2)C1 | – | 10 µM (active) |
| CCOC(=O)c1c(-c2ccc(C)o2)csc1NC(=S)NC(=O)N(C)C | – | 15.8 µM (active) |
| CC(C)Cc1nc(N2CCN(C(=O)c3ccccc3)CC2)c(C#N)c2c1CCC2 | 20.1% | – |
| CCOc1ccccc1NC(=O)CN1CCC(NC(=O)c2ccccc2)CC1 | 13.9% | – |
| CCOC(=O)c1cc2c(C(F)(F)F)cc(-c3ccccc3)nc2o1 | -1.96% [at 2.29 µM] | – |
| Cc1n[nH]c2ccccc2c1=O | -6.8% [at 11.4 µM] | – |
| CC(C)CC(=O)N[C@H](C(=O)N[C@H](C(=O)N[C@@H](CC(C)C)[C@H](O)CC(=O)N[C@@H](C)C(=O)N[C@@H](CC(C)C)[C@H](O)CC(=O)O)C(C)C)C(C)C | -8.61% [at 25.6 µM] | – |
| COCC(=O)N1CCC2(CCCN(C(=O)Nc3cccc(F)c3)C2)CC1 | -23.5% | – |
| COc1ccc(CCNC(=O)C2CCN(S(=O)(=O)N3CC(C)CC(C)C3)CC2)cc1OC (stereo unspecified) | – | 7.08 µM (active) |
| Cc1cc(C)c(S(=O)(=O)NCC2CCC(C(=O)NCc3ccc4c(c3)OCO4)CC2)c(C)c1 (stereo unspecified) | – | 0.891 µM (active) |
| C/C(=N\NC(=S)Nc1cccc(C)c1)c1ccccc1 | – | 8.91 µM (active) |
| CCCC(=O)Nc1c(C)n[nH]c1C | -12.2% | – |
| Cc1cc(C)cc(N(C(=O)C2CCCC2)C2C=CS(=O)(=O)C2)c1 (stereo unspecified) | -15.4% [at 2.29 µM] | – |
| COc1ccccc1-c1nc(NCc2ccccc2)c2ccccc2n1 | – | 3.98 µM (active) |
| COc1ccccc1CCn1c(=O)c(-c2ccc(F)c(F)c2)nc2cncnc21 | – | 3.16 µM (active) |
| Cn1c(=O)c2c(n(Cc3ccccc3)c1=O)NC(=O)C2CC(=O)NCc1cccc(Cl)c1 (stereo unspecified) | – | 6.31 µM (active) |
| CCOc1ccc2ccccc2c1C(=O)N[C@@H]1C(=O)N2[C@@H]1SC(C)(C)[C@@H]2C(=O)O | -1.29% [at 25.6 µM] | – |
| O=C1C=C(Nc2nc(C(=O)O)cc(=O)[nH]2)c2ccccc2C1=O | -12.4% [at 11.4 µM] | – |
| Cc1ccc(/C=C2\OC(=O)c3ccccc32)cc1 | – | 12.6 µM (active) |
| COc1ccc(CNC(=O)Cc2csc(Nc3nc(=S)[nH]c4ccccc34)n2)cc1 | – | 1.26 µM (active) |

| Compound | activity, negative = inhibition | AC50 |
| --- | --- | --- |
| COc1cccc(Nc2ncc3nc(-c4ccccc4)c(=O)n(C)c3n2)c1 | -0.713% | – |
| NC(N)=NC(N)=Nc1ccc(S(=O)(=O)O)cc1 | -0.586% [at 11.4 µM] | – |
| C[C@@]1(O)CCOC(=O)C1 | -3.83% [at 25.6 µM] | – |
| c1ccc(SCc2nc3ccccc3[nH]2)cc1 | – | 12.6 µM (active) |
| Cc1nc2cnc(N3CCN(C)CC3)nc2n(C)c1=O | -13.9% | – |
| CCSc1nnc(NC(=O)Cc2ccccc2OC)s1 | -9.72% | – |
| O=C(O)c1ccc(C(=O)Nc2cccc3ccccc23)c(C(=O)O)c1 | -18.5% [at 11.4 µM] | – |
| NCS(=O)(=O)O | -9.19% [at 11.4 µM] | – |
| CCOC(=O)c1ccc(S(=O)(=O)N2CCN(C)CC2)cc1 | -17.5% | – |
| O=C1C(=O)c2ccccc2C(O)=C1C(CCc1ccccc1)C1=C(O)c2ccccc2C(=O)C1=O | -5.65% [at 11.4 µM] | – |
| CC(C)(C)C(=O)N1CCc2cc(-c3csc(N)n3)ccc21 | – | 8.91 µM (active) |
| O=C(N/N=C\c1ccc2c(c1)CCC2)c1ccccc1O | -19.2% [at 11.4 µM] | – |
| N#CN(CC(N)=O)c1nc(N2CCCCC2)nc(N2CCCCC2)n1 | -13.4% [at 11.4 µM] | – |
| CCc1n[nH]c(=S)n1/N=C/c1ccc2c(c1)OCO2 | – | 14.1 µM (active) |
| Cc1cccc(NC(=O)NNC(=O)c2cc(-c3ccccc3Cl)nc3ccccc23)c1 | – | 3.98 µM (active) |
| COc1ccc(NC(=O)N2CCCC3(CCN(S(=O)(=O)c4ccccc4)CC3)C2)cc1 | – | 7.94 µM (active) |
| COc1ccccc1NC(=O)CN1CCN(c2ccccc2F)CC1 | -29.9% | – |
| CCn1c(C)cc(/C=C2\NC(=O)N(Cc3ccc(Cl)cc3)C2=O)c1C | – | 1.58 µM (active) |
| Cc1cc(C)c(-c2cc([C@H](C)O/N=C3/[C@H]4OC4[C@@H](O)[C@H]4[C@H]3CCn3c(=O)n(-c5ccccc5)c(=O)n34)on2)c(C)c1 (stereo partly specified) | -41% [at 11.4 µM] | – |
| Cc1ccnc(NS(=O)(=O)c2ccc(N=[N+]=[N-])cc2)n1 | 1.05% [at 11.4 µM] | – |
| Nc1nc(N)nc(CCCc2nc(N)nc(N)n2)n1 | -12.5% [at 11.4 µM] | – |
| CN(c1ccc(C(=O)NCc2ccccn2)cc1)S(C)(=O)=O | 2.98% | – |
| Cc1cc(C)n(-c2nc3c(c(=O)[nH]c(=O)n3C)n2CC(C)C)n1 | 31.4% | – |

| Compound | activity, negative = inhibition | AC50 |
| --- | --- | --- |
| Cc1nonc1NC(=O)N1CCCC1 | 29.8% | – |
| Cc1onc(-c2c(F)cccc2Cl)c1C(=O)N[C@@H]1C(=O)N2[C@H]1SC(C)(C)[C@H]2C(=O)O | -13.2% [at 11.4 µM] | – |
| COCCn1c(=O)c(-c2cccc(C#N)c2)nc2cnc(Oc3ccccc3)nc21 | – | 25.1 µM (active) |
| Fc1ccc(Cn2c(SCc3ccc(F)c(F)c3)nnc2C(F)(F)F)cc1 | – | 15.8 µM (active) |
| CC1=C(C(=O)OCc2ccccc2)C(c2ccccc2)NC(=O)N1CCCCCC(=O)O (stereo unspecified) | -1.28% | – |
| CCc1nc(SCC(=O)NNC(=O)C2CCCCC2)c2ccccc2n1 | 12.1% | – |
| O=C(CCc1ccc(O)cc1)c1c(O)cc(O)cc1O | – | 10 µM (active) |
| Cc1ccc(C(=O)NC(=S)Nc2cc(C(F)(F)F)ccc2Cl)cc1 | 0.666% | – |
| O=C(O)c1cccnc1SCC(=O)N1CCCCCC1 | 4.51% | – |
| COc1ccc(OC)c(/C=N/NC(=O)c2csc3ccccc23)c1 | 3.57% [at 2.29 µM] | – |
| O=c1cc(CO)oc(CN2CCCC2)c1O | -2.41% | – |
| COc1ccccc1CNc1ncncc1-c1ccccc1Cl | – | 0.2 µM (active) |
| Cc1[nH]n(C(C)(C)C)c(=O)c1Sc1ccc(Cl)cc1 | – | 15.8 µM (active) |
| C=CCn1c(COc2ccccc2)nnc1SCC(=O)N/N=C/c1ccc(C)cc1 | – | 3.16 µM (active) |
| S=C(S)NCCN1CCNCC1 | -13.6% [at 11.4 µM] | – |
| Cc1ccc(CNC(=O)C2CC(c3ccccc3[N+](=O)[O-])=NO2)cc1 (stereo unspecified) | -29.5% [at 2.29 µM] | – |
| O=C(N/N=C/c1ccc2cccc(OCc3ccccc3)c2n1)c1ccc(Br)cc1 | -19% [at 2.29 µM] | – |
| CCN1C(=O)/C(=C2\SC(N3CCCCC3)=NC2=O)c2ccccc21 | – | 14.1 µM (active) |
| COc1ccc(NC(=O)CSc2nc(-c3ccc(C)cc3)cc(C(F)(F)F)c2C#N)cc1 | 0.258% [at 2.29 µM] | – |
| CCCCC#Cc1nc(NC)c2ncn([C@@H]3O[C@@H](CO)[C@H](O)[C@H]3O)c2n1 | -29% | – |
| O=C(c1ccncc1)N1CCC2(CCCN(C(c3ccccc3)c3ccccc3)C2)CC1 | – | 1 µM (active) |
| CCCSc1cc(N2CCCC2)nc(-c2ccccc2)n1 | -13.5% | – |
